# Results: PubChem BioAssay (NCI)
# This is part of a sample that, as a whole, favours compounds with a hit. Of some 83,000 tested, about 20% had one in any assay.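 Testing used 96-well plates and a 48-hour single-concentration exposure. Example: -40 means 40% of the starting cells died.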 Active and inactive are the calls of the source. Rule for the calls: active = growth percent below 10; inactive = the rest.
# Test system: NCI-H460 lung
# Experiment: NCI-60 one-dose screen, 48 h (100 = growth as untreated, 0 = no growth, -100 = all killed)
# Conditions: 10 µM unless noted
row,SMILES,growth
1,CCN(CC)CCCC(C)Nc1c2ccc(Cl)cc2nc2ccc(O)cc12 (stereo unspecified),14.7% (inactive)
2,Cc1ccc(-c2cc3c(cc2O)C2CCCCC2(N2CCOCC2)O3)cc1 (stereo unspecified),103% (inactive)
3,CNC(=O)NCC1OC(n2cnc3c(NC(=O)Nc4ccccc4)ncnc32)C(O[Si](C)(C)C(C)(C)C)C1CC(=O)N(C)OC (stereo unspecified),18.1% (inactive)
4,COc1cc(/C=C/C(=O)c2cccc(-n3cc(-c4ccccc4)[nH]c3=O)c2)ccc1O,89.2% (inactive)
5,CC(=O)OC1CCC2(C)C(=CC3C4CCC(=O)C4(C)CCC32)C1 (stereo unspecified),108% (inactive)
6,O=C(Nc1ccccc1-c1nc2ccccc2c(=O)[nH]1)c1cc2ccccc2[nH]1,93.2% (inactive)
7,CC(=O)OC[C@H]1OC(Sc2sc(C(=O)c3ccc(Br)cc3)c(N)c2-c2nc3ccccc3s2)[C@H](OC(C)=O)[C@@H](OC(C)=O)[C@@H]1OC(C)=O (stereo partly specified),44.3% (inactive)
8,O=C(COc1ccc(/C=C2\Oc3ccccc3C2=O)cc1)c1ccc(Cl)cc1,115% (inactive)
9,C=CC(=O)Nc1cccc(Oc2nccc(Nc3nnc(C4CC4)s3)n2)c1,95.6% (inactive)
10,O=C(NC(CSSCC(NC(=O)c1ccccc1)C(=O)O)C(=O)O)c1ccccc1 (stereo unspecified),107% (inactive)
11,CC(C)(C)c1ccc(/C=C/C(=O)Nc2ccc(O)cc2)cc1,46.9% (inactive)
12,CCOc1c(C#N)nnc2c(C#N)c(NC(=O)c3ccccc3)nn12,111% (inactive)
13,COc1ccc(N=C(c2ccccc2)C2C(=O)c3ccccc3C2=O)cc1,96.4% (inactive)
14,COc1ccc(-c2nc(SCCC(C)C)nc(N/N=C\c3ccccc3O)c2C#N)cc1,59.1% (inactive)
15,CN(Cc1cnc2nc(N)nc(N)c2n1)c1ccc(C(=O)N[C@@H](CCc2nn[nH]n2)c2nn[nH]n2)cc1,19.4% (inactive)
16,C[C@]12CC[C@@H]3c4cc(OC(F)F)c(O)cc4CC[C@H]3[C@@H]1CC[C@@H]2OS(N)(=O)=O,13.9% (inactive)
17,C[C@H](NC(=O)[C@@H]1CSSC[C@@H](NC(=O)c2nc3ccccc3cc2O)C(=O)NCC(=O)N1C)c1ccccc1,6.55% (active)
18,C=CCOC1=CC(=O)c2ccccc2C1=O,105% (inactive)
19,O=C(NCCc1ccc(O)c(O)c1)C12CC3CC(CC(C3)C1)C2,110% (inactive)

row,SMILES,growth
1,COc1ccc2c(c1)O/C(=C\c1cccc(OCC(=O)Nc3nc4ccccc4s3)c1)C2=O,110% (inactive)
2,Cn1c(=O)c2c(nc(Cl)n2CCl)n(C)c1=O,111% (inactive)
3,Cc1cc(C)c2c(-c3nnc(N)s3)cc(=O)oc2c1,103% (inactive)
4,O=c1[nH][n+](-c2ccc(Cl)cc2)no1,44.1% (inactive)
5,COC1=CC(=O)C[C@@H](C)[C@]12Oc1c(Cl)c(OC)cc(OC)c1C2=O,110% (inactive)
6,Cc1cc(Cl)nc(NCc2cc(Nc3ccnc4cc(Cl)ccc34)ccc2F)n1,34.8% (inactive)
7,c1ccc2c(c1)nc(CN1CCOCC1)n1cc(N3CCCC3)nc21,117% (inactive)
8,O=Cc1c[nH]c2ccc(-c3csc4ccccc34)cc12,29.3% (inactive)
9,N#C/C(=C\c1ccc2c(c1)OCO2)n1nnc2cc(F)c(F)cc21,77.5% (inactive)
10,N#Cc1c(N2CCNCC2)nc2sc3cc(Cl)c(Cl)cc3n2c1=N,97.8% (inactive)
11,CN(C)c1ccc(-c2cc(-c3ccc(Nc4nc(Nc5ccc(Cl)cc5)nc(Nc5ccc(Cl)cc5)n4)cc3)no2)cc1,27.1% (inactive)
12,CNc1ccc(NC)c2c1C(=O)c1ccccc1C2=O,91% (inactive)
13,NC(=N\N=C/c1ccccc1[N+](=O)[O-])/C(N)=N\N=C/c1ccccc1[N+](=O)[O-],104% (inactive)
14,C#Cc1cccc(NC(=O)c2ccc(NC(=O)CCl)cc2)c1,-24.6% [8.25 µM] (active)
15,COc1cc(/C=C/C(=O)c2ccc(Nc3nc(Nc4ccc(F)cc4)nc(Nc4ccc(Cl)cc4)n3)cc2)cc(OC)c1OC,55.1% (inactive)
16,Cc1cc(NCc2cc(Nc3ccnc4cc(Cl)ccc34)ccc2F)nc(Cl)n1,48.4% (inactive)
17,COc1cc(CCC[P+](c2ccccc2)(c2ccccc2)c2ccccc2)cc2c1OCO2,37.9% (inactive)
18,CC(=O)C(C)Cc1cc2c(cc1C)C(C)(C)CCC2(C)C (stereo unspecified),107% (inactive)
19,CCCCCc1nc2c(c3c1CCCC3)CCCC2,83% (inactive)

# Test system: HOP-92 NSCLC
# Experiment: as above
# Conditions: 10 µM unless noted
row,SMILES,growth
1,CCN(CC)CCCC(C)Nc1c2ccc(Cl)cc2nc2ccc(O)cc12 (stereo unspecified),50.3% (inactive)
2,Cc1ccc(-c2cc3c(cc2O)C2CCCCC2(N2CCOCC2)O3)cc1 (stereo unspecified),85.7% (inactive)
3,CNC(=O)NCC1OC(n2cnc3c(NC(=O)Nc4ccccc4)ncnc32)C(O[Si](C)(C)C(C)(C)C)C1CC(=O)N(C)OC (stereo unspecified),-34.3% (active)
4,COc1cc(/C=C/C(=O)c2cccc(-n3cc(-c4ccccc4)[nH]c3=O)c2)ccc1O,45.3% (inactive)
5,CC(=O)OC1CCC2(C)C(=CC3C4CCC(=O)C4(C)CCC32)C1 (stereo unspecified),101% (inactive)
6,O=C(Nc1ccccc1-c1nc2ccccc2c(=O)[nH]1)c1cc2ccccc2[nH]1,68.7% (inactive)
7,CC(=O)OC[C@H]1OC(Sc2sc(C(=O)c3ccc(Br)cc3)c(N)c2-c2nc3ccccc3s2)[C@H](OC(C)=O)[C@@H](OC(C)=O)[C@@H]1OC(C)=O (stereo partly specified),81.7% (inactive)
8,O=C(COc1ccc(/C=C2\Oc3ccccc3C2=O)cc1)c1ccc(Cl)cc1,88% (inactive)
9,C=CC(=O)Nc1cccc(Oc2nccc(Nc3nnc(C4CC4)s3)n2)c1,66.1% (inactive)
10,O=C(NC(CSSCC(NC(=O)c1ccccc1)C(=O)O)C(=O)O)c1ccccc1 (stereo unspecified),88.3% (inactive)
11,CC(C)(C)c1ccc(/C=C/C(=O)Nc2ccc(O)cc2)cc1,106% (inactive)
12,CCOc1c(C#N)nnc2c(C#N)c(NC(=O)c3ccccc3)nn12,89.3% (inactive)
13,COc1ccc(N=C(c2ccccc2)C2C(=O)c3ccccc3C2=O)cc1,-11.2% (active)
14,COc1ccc(-c2nc(SCCC(C)C)nc(N/N=C\c3ccccc3O)c2C#N)cc1,88.4% (inactive)
15,CN(Cc1cnc2nc(N)nc(N)c2n1)c1ccc(C(=O)N[C@@H](CCc2nn[nH]n2)c2nn[nH]n2)cc1,93.2% (inactive)
16,C[C@]12CC[C@@H]3c4cc(OC(F)F)c(O)cc4CC[C@H]3[C@@H]1CC[C@@H]2OS(N)(=O)=O,74.6% (inactive)
17,C[C@H](NC(=O)[C@@H]1CSSC[C@@H](NC(=O)c2nc3ccccc3cc2O)C(=O)NCC(=O)N1C)c1ccccc1,51.6% (inactive)
18,C=CCOC1=CC(=O)c2ccccc2C1=O,114% (inactive)
19,O=C(NCCc1ccc(O)c(O)c1)C12CC3CC(CC(C3)C1)C2,65.5% (inactive)

row,SMILES,growth
1,COc1ccc2c(c1)O/C(=C\c1cccc(OCC(=O)Nc3nc4ccccc4s3)c1)C2=O,-24.5% (active)
2,Cn1c(=O)c2c(nc(Cl)n2CCl)n(C)c1=O,97.6% (inactive)
3,Cc1cc(C)c2c(-c3nnc(N)s3)cc(=O)oc2c1,115% (inactive)
4,O=c1[nH][n+](-c2ccc(Cl)cc2)no1,95.1% (inactive)
5,COC1=CC(=O)C[C@@H](C)[C@]12Oc1c(Cl)c(OC)cc(OC)c1C2=O,89.4% (inactive)
6,Cc1cc(Cl)nc(NCc2cc(Nc3ccnc4cc(Cl)ccc34)ccc2F)n1,40.4% (inactive)
7,c1ccc2c(c1)nc(CN1CCOCC1)n1cc(N3CCCC3)nc21,-2.06% (active)
8,O=Cc1c[nH]c2ccc(-c3csc4ccccc34)cc12,55.9% (inactive)
9,N#C/C(=C\c1ccc2c(c1)OCO2)n1nnc2cc(F)c(F)cc21,46.5% (inactive)
10,N#Cc1c(N2CCNCC2)nc2sc3cc(Cl)c(Cl)cc3n2c1=N,93.6% (inactive)
11,CN(C)c1ccc(-c2cc(-c3ccc(Nc4nc(Nc5ccc(Cl)cc5)nc(Nc5ccc(Cl)cc5)n4)cc3)no2)cc1,-11.5% (active)
12,CNc1ccc(NC)c2c1C(=O)c1ccccc1C2=O,78.3% (inactive)
13,NC(=N\N=C/c1ccccc1[N+](=O)[O-])/C(N)=N\N=C/c1ccccc1[N+](=O)[O-],89% (inactive)
14,C#Cc1cccc(NC(=O)c2ccc(NC(=O)CCl)cc2)c1,-57.6% [8.25 µM] (active)
15,COc1cc(/C=C/C(=O)c2ccc(Nc3nc(Nc4ccc(F)cc4)nc(Nc4ccc(Cl)cc4)n3)cc2)cc(OC)c1OC,38% (inactive)
16,Cc1cc(NCc2cc(Nc3ccnc4cc(Cl)ccc34)ccc2F)nc(Cl)n1,31.9% (inactive)
17,COc1cc(CCC[P+](c2ccccc2)(c2ccccc2)c2ccccc2)cc2c1OCO2,25.3% (inactive)
18,CC(=O)C(C)Cc1cc2c(cc1C)C(C)(C)CCC2(C)C (stereo unspecified),85.7% (inactive)
19,CCCCCc1nc2c(c3c1CCCC3)CCCC2,56.2% (inactive)
